According to the supplement of paper PMC3545927:
This is one part of the list. How many sequences the whole screen found active is unknown.

Target: furin, P09958
Assay: furin cleavage Z-score vs untreated control; higher = more cleavage, active = 3.5 or more, inactive = 1 or less, 8 variable residues between constant flanks
In short: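 Peptides 8 residues long, fused to a cDNA oligonucleotide, were fixed to magnetic beads by the N-terminus and exposed to purified furin. The 0.01 ml reactions contained 50 mM HEPES pH 7.5 with CaCl2 and NaCl at 1:10 enzyme:substrate and ran 7.5, 15 or 30 min. For the cleavage Z-score, log counts of sequenced released DNA were compared with furin-free reactions, lowess-adjusted and scaled by median absolute deviation.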

furin, P09958, sequence (P09958 whole entry): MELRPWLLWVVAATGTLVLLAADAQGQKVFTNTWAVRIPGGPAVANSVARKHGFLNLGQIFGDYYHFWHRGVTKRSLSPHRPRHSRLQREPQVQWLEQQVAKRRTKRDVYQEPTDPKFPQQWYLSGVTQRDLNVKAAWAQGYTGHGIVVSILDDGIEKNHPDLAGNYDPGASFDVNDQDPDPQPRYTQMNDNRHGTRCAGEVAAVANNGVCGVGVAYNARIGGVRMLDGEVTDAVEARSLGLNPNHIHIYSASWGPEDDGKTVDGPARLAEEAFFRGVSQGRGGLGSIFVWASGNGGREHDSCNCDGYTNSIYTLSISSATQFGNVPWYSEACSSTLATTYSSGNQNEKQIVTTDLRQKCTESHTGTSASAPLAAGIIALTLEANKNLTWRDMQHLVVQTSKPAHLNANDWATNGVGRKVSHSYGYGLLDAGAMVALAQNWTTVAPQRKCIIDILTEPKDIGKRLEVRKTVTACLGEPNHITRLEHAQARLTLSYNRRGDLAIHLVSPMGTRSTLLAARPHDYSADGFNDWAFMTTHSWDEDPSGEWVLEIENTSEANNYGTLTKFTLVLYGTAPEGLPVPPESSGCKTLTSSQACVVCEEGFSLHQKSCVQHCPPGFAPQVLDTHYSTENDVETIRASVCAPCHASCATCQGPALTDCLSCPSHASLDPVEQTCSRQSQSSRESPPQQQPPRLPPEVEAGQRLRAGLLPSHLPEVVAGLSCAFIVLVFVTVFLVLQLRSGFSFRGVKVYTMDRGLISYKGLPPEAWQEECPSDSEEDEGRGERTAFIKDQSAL

Sequence	furin cleavage Z-score (7.5 min)	furin cleavage Z-score (15 min)	furin cleavage Z-score (30 min)
CAVFSRDSRSAGNASASA [FS-103]	2.25	0.692 (inactive)	2.36
CARRRRRKESAGNASASA [FS-2298]	2.91	3.94 (active)	2.81
CARRATLKRSAGNASASA [FS-624]	3.99 (active)	5.42 (active)	4.76 (active)
CAGQPGLKRSAGNASASA [FS-1203]	-1.59 (inactive)	1.19	-2.33 (inactive)
CARRRRDSRSAGNASASA [FS-1267]	9.84 (active)	9.21 (active)	7.48 (active)
CANKVRAKRSAGNASASA [FS-618]	10.6 (active)	10.4 (active)	8.36 (active)
CAKGWRLLAPAGNASASA [HC671]	0.0408 (inactive)	0.181 (inactive)	-0.469 (inactive)
CALPINALSNAGNASASA [HC1381]	0.137 (inactive)	-0.538 (inactive)	-0.0923 (inactive)
CAFWEGVFTGAGNASASA [HC939]	-1.63 (inactive)	0.063 (inactive)	-1.49 (inactive)
CATLTCGFADAGNASASA [HC223]	-1.51 (inactive)	-0.777 (inactive)	-0.721 (inactive)
CAEVVTSTIVAGNASASA [HC2224]	1.34	0.923 (inactive)	-0.591 (inactive)
CAIEMEECSQAGNASASA [HC1784]	0.115 (inactive)	-0.919 (inactive)	-0.409 (inactive)
CARRRRAKRSAGNASASA [FS-1481]	10 (active)	9.95 (active)	7.99 (active)
CAMEECCQHLAGNASASA [HC34]	0.752 (inactive)	-0.68 (inactive)	0.844 (inactive)
CAESTRTRRAAGNASASA [FS-1522]	8.54 (active)	9.73 (active)	8.09 (active)
CAHPSRKRRAAGNASASA [FS-132]	11.3 (active)	11.3 (active)	8.53 (active)
CAHPVREARAAGNASASA [FS-1211]	3.66 (active)	5.02 (active)	5.4 (active)
CAERSRVCRCAGNASASA [FS-123]	-0.711 (inactive)	0.103 (inactive)	2.18
CAHPNIEEVAAGNASASA [HC840]	0.6 (inactive)	-0.828 (inactive)	0.48 (inactive)
CAERSREMRAAGNASASA [FS-1120]	0.288 (inactive)	0.367 (inactive)	-1.27 (inactive)
CAHYVPESDAAGNASASA [HC1127]	-0.402 (inactive)	-0.697 (inactive)	-1.88 (inactive)
CAERSRKRRAAGNASASA [FS-417]	11.5 (active)	10.5 (active)	7.42 (active)

Sequence	furin cleavage Z-score (7.5 min)	furin cleavage Z-score (15 min)	furin cleavage Z-score (30 min)
CAMNTPGLPVAGNASASA [HC932]	0.685 (inactive)	0.0364 (inactive)	-1.85 (inactive)
CAEVVTSTWGAGNASASA [HC2256]	0.945 (inactive)	1.37	-1.03 (inactive)
CAMQECSQHLAGNASASA [HC1702]	0.311 (inactive)	0.512 (inactive)	-0.705 (inactive)
CAEEQKLPINAGNASASA [HC1379]	0.861 (inactive)	-1.11 (inactive)	-0.462 (inactive)
CASVPCHRPSAGNASASA [HC2317]	0.746 (inactive)	0.823 (inactive)	0.912 (inactive)
CAIPVRAPRSAGNASASA [FS-442]	5.71 (active)	3.56 (active)	4.32 (active)
CAREFRAHRSAGNASASA [FS-487]	1.52	0.689 (inactive)	1.39
CANATRAPRSAGNASASA [FS-63]	8.66 (active)	8.42 (active)	6.36 (active)
CASRKRAPRSAGNASASA [FS-963]	10.6 (active)	8.82 (active)	9.02 (active)
CAEFERAPRSAGNASASA [FS-524]	0.193 (inactive)	0.266 (inactive)	0.907 (inactive)
CATTPCSGLWAGNASASA [HC1905]	0.96 (inactive)	1.01	-0.0137 (inactive)
CATSTWVLVGAGNASASA [HC989]	-2.25 (inactive)	-0.362 (inactive)	-1.37 (inactive)
CAYSSMPPLEAGNASASA [HC1353]	0.446 (inactive)	1.62	1.96
CAERVVCCSMAGNASASA [HC2133]	-0.391 (inactive)	0.896 (inactive)	0.654 (inactive)
CARFPRFVNVAGNASASA [FS-2925]	3.2	3.36	7.1 (active)
CALGARERRDAGNASASA [FS-1226]	13.9 (active)	15.5 (active)	11.8 (active)
CAVGERFRRDAGNASASA [FS-386]	11.7 (active)	13 (active)	8.87 (active)
CAERAPERRDAGNASASA [FS-24]	-2.22 (inactive)	-0.00906 (inactive)	-1.69 (inactive)
CARRRRGFRQAGNASASA [FS-2788]	2.04	3.6 (active)	4.63 (active)
CARFPRGVSRAGNASASA [FS-3247]	-0.934 (inactive)	-0.454 (inactive)	-0.752 (inactive)
CARQPRPAGVAGNASASA [FS-3041]	-0.899 (inactive)	-0.574 (inactive)	-0.629 (inactive)
